Sampled rows, rich in hits. Any-hit rate of the full collection: about 3%.
TrxR1 substrate: substrates of rat thioredoxin reductase 1; O89049; purified TrxR1 substrate turnover, NADPH consumption readout; Potency, µM (highest dose often 114 µM); hit rate 0.01% among 390,000; also: nearly all actives have a fitted effect of over 50% in size
Target sequence (O89049 whole entry, looked up): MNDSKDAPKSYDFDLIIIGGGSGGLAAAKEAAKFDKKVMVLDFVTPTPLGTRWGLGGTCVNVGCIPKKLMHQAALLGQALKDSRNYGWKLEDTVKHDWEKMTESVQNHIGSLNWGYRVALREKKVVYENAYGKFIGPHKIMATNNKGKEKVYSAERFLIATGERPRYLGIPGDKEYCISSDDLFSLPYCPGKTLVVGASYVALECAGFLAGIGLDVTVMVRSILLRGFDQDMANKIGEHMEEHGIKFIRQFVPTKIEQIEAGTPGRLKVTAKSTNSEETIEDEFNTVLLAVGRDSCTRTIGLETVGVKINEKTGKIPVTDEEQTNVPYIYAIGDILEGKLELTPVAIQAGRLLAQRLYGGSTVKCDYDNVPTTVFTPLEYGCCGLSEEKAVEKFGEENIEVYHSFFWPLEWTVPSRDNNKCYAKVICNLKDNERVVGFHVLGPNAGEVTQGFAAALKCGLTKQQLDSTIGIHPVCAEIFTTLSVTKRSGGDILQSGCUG
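Rat TrxR1, dispensed at 90 nM, was prereduced with 400 uM NADPH (final) for 5 min at ~22 deg C, then incubated with compound 15 min before 400 uM selenite. A first-read NADPH fluorescence drop versus no-compound background flagged substrates.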
Nrf2 inh: blocks Nrf2 signaling. hit rate 2.1% among 360,000. A549 ARE-Fluc reporter, luciferase luminescence, 18-24 h. Potency, µM (titrated, usually from 46 µM), actives largely listed as inhibitors. AID 504444; also: nearly all actives have a fitted effect of over 60% in size
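Reporter: ARE-Fluc in A549. Exposure: 18-24 h, 37 °C, 5% CO2, 5% FBS OPTI-MEM. Readouts: fluorescent cytotoxicity (CellTiter-Fluor), then luminescent Nrf2 signal after BugLite.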
TrxR1 inh-1: blocks rat thioredoxin reductase 1 | recombinant rTrxR1, NADPH fluorescence consumption, selenite substrate | Potency, µM (series often up to 114 µM), usual class: inhibitors | hit rate 1% among 390,000 | AID 588453; also: nearly all actives have a fitted effect of over 65% in size
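Rat TrxR1 (90 nM in the dispensed reagent) was pre-reduced with 400 uM NADPH for 5 min at room temperature, then incubated with compound for 15 min. After 400 uM selenite was added, NADPH fluorescence (Ex 340/Em 450 nm) was followed for 8 min.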
Nrf2 ARE act: Nrf2 pathway activation | AREc32 ARE-luciferase reporter (MCF7-derived line), luminescence, 24 h | Potency, µM (top dose mostly 46.1 µM), hits mostly activators | hit rate 0.31% among 410,000 | AID 624171; also: nearly all actives have a fitted effect of over 65% in size
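Each well held 1000 AREc32 cells, which were incubated with compound for 24 hr at 37 deg C after overnight attachment, and ARE reporter activity was quantified by firefly luciferase luminescence.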
GALK inh: inhibitors of human galactokinase; P51570; Purified GALK, Kinase-Glo residual ATP luminescence; Potency, µM (top dose mostly 57.5 µM), actives largely listed as inhibitors; hit rate 0.007% among 270,000
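Galactose (100 uM) and ATP (35 uM) were turned over by 5 nM GALK for 1 h at RT. Kinase-Glo Plus then converted the remaining ATP into a luminescent signal.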
A549 tox-1: A549 cytotoxicity, counter-screen for Nrf2 inhibitors; A549 ARE-Fluc cells, CellTiter-Fluor viability, 18-24 h; Potency, µM (doses to about 46 µM), actives largely listed as inhibitors; hit rate 0.16% among 390,000; AID 504648
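A549 ARE-Fluc cells in 5% FBS OPTI-MEM, 5000 cells/well, rested 2 h then exposed to compounds in concentration-response for 18-24 h at 37 °C. Viability by CellTiter-Fluor fluorescence (Ex 405/Em 525) after 30 min; luciferase luminescence (BugLite, 15 min, RT) read afterwards.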
FLuc enzyme inh: blocks purified firefly luciferase in Nrf2 counterscreen; shares compounds with Nrf2 inh; purified firefly luciferase, luminescence inhibition; Potency, µM (highest dose often 57.5 µM), actives largely listed as inhibitors; hit rate 4% among 1,400; AID 720522; also: nearly all actives have a fitted effect of over 65% in size
A549 tox-2: counter-screen for Nrf2 inhibitors: cytotoxicity in A549 ARE cells; shares compounds with Nrf2 inh; A549 ARE-Fluc cells, cytotoxicity counterscreen; Potency, µM (series often up to 46.1 µM), hits mostly inhibitors; hit rate 2% among 1,400; AID 720523;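 also: cells exposed to compounds for 18 to 24 hours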
ARE-Fluc inh: Nrf2 inhibition confirmed, A549 ARE-luciferase | shares compounds with Nrf2 inh | A549 ARE-firefly luciferase reporter, luminescence | Potency, µM (doses to about 46.1 µM), most hits filed as inhibitors | hit rate 74% among 1,400 | AID 720524; also: nearly all actives have a fitted effect of over 65% in size
GR counterassay: counter-screen for TrxR1 inhibitors: human glutathione reductase inhibition | 55 tested, under 10 active | shares compounds with TrxR1 inh-1 | purified GR, DTNB reduction absorbance 405 nm kinetic | activity change, negative = inhibition, % at 57.1 µM
TrxR1 inh-2: blocks rat thioredoxin reductase 1 in hit validation; shares compounds with TrxR1 inh-1; Potency, µM, hits mostly inhibitors; hit rate 50% among 55; recombinant TrxR1, NADPH fluorescence consumption, selenite substrate
TrxR1 insulin: TrxR1 inhibition in insulin mechanism assay | shares compounds with TrxR1 inh-1 | TrxR1 Trx-coupled insulin reduction, NADPH absorbance 340 nm | Potency, µM | hit rate 20% among 55 | AID 652037;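 active = compounds with a measured potency under 100 micromolar; inconclusive = filed, but no rule given; inactive = potency at or above that, or unmeasurable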
TrxR1 inh-3: inhibitors of rat thioredoxin reductase 1, DTNB reduction; shares compounds with TrxR1 inh-1; purified TrxR1, DTNB reduction, A412; Potency, µM; hit rate 90% among 55;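 active = a half-inhibiting concentration could be measured and was below 100 µM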
Large screens that a line does not name were inactive (follow-up assays come after a bar, where shown); ! = not active in a repeat. Unless noted, calls follow the shape of the dose curve; as a rule, active = well fitted curve in the direction sought with a large enough effect; inconclusive = small, poorly fitted or top-dose-only effect, or another doubt; inactive = no such curve, though single readings can be large; an effect the other way counts as inactive or inconclusive.

CC1Cc2ccccc2N1c1ncnc(N)c1[N+](=O)[O-] (configuration not stated)	Nrf2 inh 4.6µM | FLuc enzyme inh inactive | A549 tox-2 inactive | ARE-Fluc inh 8.2µM
COC(=O)c1c(-c2ccc(S(C)(=O)=O)cc2)sc2cc(OC)ccc12	Nrf2 inh inconclusive (no result: GALK inh)
N#C/C(=C\c1ccc([N+](=O)[O-])cc1)c1nc(C2CC2)cs1	none
Cc1sc2ncnc(NCCc3ccc(S(N)(=O)=O)cc3)c2c1C	Nrf2 inh 2.31µM | FLuc enzyme inh inactive | A549 tox-2 inactive | ARE-Fluc inh 6.51µM
Cc1ccc(NC(=O)C2CCCN(C(=O)c3ccc(Cl)cc3)C2)cc1S(=O)(=O)N1CCOCC1 (configuration not stated)	Nrf2 inh 7.31µM, A549 tox-1 inconclusive | FLuc enzyme inh inactive | A549 tox-2 inactive | ARE-Fluc inh 13µM
CCOC(=O)CNC(=O)CC(c1cc(OC)c(OC)c(OC)c1)N1Cc2ccccc2C1=O (configuration not stated)	Nrf2 inh inconclusive (no result: GALK inh)
Cn1c(-n2cccc2)c(-c2c(-c3ccc(F)cc3)[nH]c3c2c(=O)n(C)c(=O)n3C)c(=O)n(C)c1=O	none (no result: GALK inh)
COc1ccccc1NS(=O)(=O)c1ccc(C)c(C(=O)NC2CCN(Cc3ccccc3)CC2)c1	Nrf2 inh inconclusive (no result: GALK inh)
Clc1ccc(-c2noc(CSc3nnc(-c4ccncc4)n3-c3ccccc3)n2)cc1	Nrf2 inh 2.31µM, A549 tox-1 inconclusive | FLuc enzyme inh inactive | A549 tox-2 inactive | ARE-Fluc inh 13µM
O=C(CCCCCN1CCN(c2ccccc2-c2ccccc2)CC1)NC1CCCc2ccccc21 (configuration not stated)	none (no result: Nrf2 inh, Nrf2 ARE act, GALK inh, A549 tox-1)
COc1cc(S(=O)(=O)NCc2ccncc2)ccc1Br	Nrf2 inh 3.26µM | FLuc enzyme inh inactive | A549 tox-2 inactive | ARE-Fluc inh 3.66µM
Cc1ccc(C(=O)N2CCN(c3ccc(NC(=O)c4ccc5c(c4)OCCO5)cc3)CC2)cc1	Nrf2 inh 7.3µM | FLuc enzyme inh inactive | A549 tox-2 inactive | ARE-Fluc inh inconclusive
O=C1c2ccccc2C(=O)N1OS(=O)(=O)c1ccc(F)cc1	none
Cc1ccc(S(=O)(=O)NCc2ccncc2)cc1C	Nrf2 inh 2.31µM | FLuc enzyme inh inactive | A549 tox-2 inactive | ARE-Fluc inh 2.06µM
O=C(Nc1ccc(F)cc1)c1ccc(Cn2nc(N3CCN(c4ccccc4)CC3)ccc2=O)o1	Nrf2 inh 8.2µM, A549 tox-1 inconclusive (no result: GALK inh) | FLuc enzyme inh inactive | A549 tox-2 inactive | ARE-Fluc inh 2.6µM
CC(=O)Nc1ccccc1OCC(=O)c1cc(C)n(Cc2cccs2)c1C	Nrf2 inh 0.41µM, A549 tox-1 inconclusive | FLuc enzyme inh 15µM | A549 tox-2 inactive | ARE-Fluc inh inactive
COc1ccc(Cl)cc1Nc1nc(-c2sc(NC(=O)C(C)(C)C)nc2C)cs1	Nrf2 inh 4.1µM | FLuc enzyme inh inactive | A549 tox-2 inactive | ARE-Fluc inh 1.8µM
CC(=O)Nc1ccc(S(=O)(=O)NCCNS(=O)(=O)c2ccc(NC(C)=O)cc2)cc1	none
CCN(CC)c1c([N+](=O)[O-])ncn1C	none
CC1(C)CC2CC(C)(CN2S(=O)(=O)c2ccc(C(=O)Nc3ccc(Cl)c(S(=O)(=O)N4CCOCC4)c3)cc2)C1 (configuration not stated)	Nrf2 inh 5.2µM | FLuc enzyme inh inactive | A549 tox-2 inactive | ARE-Fluc inh 7.3µM
CC1(C)CC2CC(C)(CN2S(=O)(=O)c2ccc(C(=O)Nc3ccc(S(=O)(=O)N4CCOCC4)cc3)cc2)C1 (configuration not stated)	Nrf2 inh 1.5µM, A549 tox-1 inconclusive | FLuc enzyme inh inactive | A549 tox-2 inactive | ARE-Fluc inh 4.1µM
COc1ccc(NC(=O)COC(=O)c2cc(OC)c(OC)cc2NC(=O)c2ccco2)cc1OC	Nrf2 inh 5.8µM (no result: A549 tox-1) | FLuc enzyme inh inactive | A549 tox-2 inactive | ARE-Fluc inh inactive
CSC(=S)NN=C(C)c1cccc(C)n1	Nrf2 inh 4.1µM, TrxR1 inh-1 inconclusive, A549 tox-1 inconclusive (not shown: GALK inh) | FLuc enzyme inh inconclusive | A549 tox-2 inactive
Cc1ccc(Cl)cc1-n1c(=O)c2sc3ccccc3c2n(Cc2ccccc2)c1=O	none (no result: GALK inh)
CC(=O)c1cccc(NS(=O)(=O)c2ccc(NC(=O)N3CCCCC3)cc2)c1	Nrf2 inh 8.2µM | FLuc enzyme inh inactive | A549 tox-2 inactive | ARE-Fluc inh 15µM
OCC1OC(n2cnc3c(NCc4ccco4)ncnc32)C(O)C1O (configuration not stated)	Nrf2 inh 7.31µM!, Nrf2 ARE act inconclusive, A549 tox-1 inconclusive (no result: GALK inh) | FLuc enzyme inh inactive | A549 tox-2 inactive | ARE-Fluc inh 4.11µM
CSc1cccc(NS(=O)(=O)c2ccc(C(C)=O)cc2)c1	Nrf2 inh 4.6µM | FLuc enzyme inh inactive | A549 tox-2 inactive
Cc1nc2nc(SCC(=O)NC3CCCCC3)nn2c(C)c1Cc1ccccc1Cl	none (no result: GALK inh)
C=CCN1C(=O)c2ccccc2NC1c1ccc(Br)s1 (configuration not stated)	none
O=C(CSc1nc(=O)n(CCN2CCOCC2)c2c1CCC2)Nc1ccc(F)cc1F	none (no result: Nrf2 inh, GALK inh)
Cc1ccc(Cn2cnc3c(cnn3C(C)(C)C)c2=O)cc1F	none (no result: Nrf2 inh, Nrf2 ARE act, GALK inh, A549 tox-1)
Cn1c(=O)c2c(nc(N3CCOCC3)n2Cc2ccccc2F)n(C)c1=O	none (no result: GALK inh)
CC(=O)Nc1nonc1NC(=O)c1ccc(C(C)(C)C)cc1	Nrf2 inh inconclusive
CNC(=O)c1cc(S(=O)(=O)NCc2ccncc2)ccc1OC	Nrf2 inh inconclusive
CC1(C)N=C(N)N=C(N)N1CCCCc1ccccc1	Nrf2 inh 0.82µM (no result: GALK inh) | FLuc enzyme inh inactive | A549 tox-2 inactive | ARE-Fluc inh 1.16µM
CN1c2ccccc2N(C)C1(C)c1cccc2ccccc12	Nrf2 inh inconclusive, TrxR1 inh-1 50.1µM, A549 tox-1 inconclusive | GR counterassay inactive | TrxR1 inh-2 inconclusive | TrxR1 insulin inactive | TrxR1 inh-3 4.44µM

Source: PubChem (National Center for Advancing Translational Sciences (NCATS))
